Test results as given in PubChem BioAssay (NCI).
This is part of a sample that, as a whole, favours compounds with a hit. Of some 83,000 tested, about 20% had one in any assay.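 Interpretation: 100, growth as untreated; towards 0, rising growth inhibition; 0, no net growth; 0 to -100, cell death. Compounds scoring below 10 were considered active.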 Calls of active or inactive are those of the source.

Each molecule was assayed on SF-295 CNS (assay: NCI-60 one-dose screen, 48 h (100 = growth as untreated, 0 = no growth, -100 = all killed)). Conditions: 10 µM unless noted.

Row | SMILES | growth
1 | Cc1ccc(Cl)cc1Nc1nc(C(F)(F)F)ccc1C(=O)N/N=C/c1cccnc1 | -20.6% (active)
2 | Fc1ccc(-c2nn(-c3ccccc3)cc2-c2nc3ccccc3o2)cc1 | 45.4% (inactive)
3 | CCOC(=O)C(=Cc1cccc(Br)c1)C(=O)OCC | 97% (inactive)
4 | COc1cccc(NC(=O)Cn2cc(CN3CCN(c4ccnc5cc(Cl)ccc45)CC3)nn2)c1 | 87.5% (inactive)
5 | CCOC(=O)c1cc2c(=O)oc3ccccc3c2oc1=O | 110% (inactive)
6 | O=C(Nc1cc(Cl)ccc1O)c1ccc(Nc2ccnc(C(F)(F)F)c2)cc1 | -7.57% (active)
7 | C=C(C)[C@@H]1CC[C@]2(C(=O)O)CC[C@]3(C)[C@H](CC[C@@H]4[C@@]5(C)C[C@@H](Cc6cn(CCO[C@@H]7O[C@H](COC(C)=O)[C@H](OC(C)=O)[C@H](OC(C)=O)[C@H]7OC(C)=O)nn6)[C@H](O)C(C)(C)[C@@H]5CC[C@]43C)[C@@H]12 | 76.7% (inactive)
8 | CC(C)CCC[C@@H](C)[C@H]1CC[C@H]2[C@@H]3CC=C4C[C@@H](C(C(=O)O)C(=O)O)CC[C@]4(C)[C@H]3CC[C@]12C | -61.2% (active)
9 | O=S(=O)(Nc1ccc(Cl)cc1)c1ccc(-c2cnc(C3CC3)o2)cc1 | 33.6% (inactive)
10 | C#CCOc1ccc2ncnc(Nc3ccc(NC(=O)CCl)cc3)c2c1 | 60.6% (inactive)
11 | CCOC(=O)C1=C(NC)OCC1=O | 106% (inactive)
12 | COC(=O)c1c2c(c(C)[n+]([O-])c1C)C(=O)C=C(NCc1ccc(Br)cc1)C2=O | -97.9% (active)
13 | CCN(CC)CCOc1ccc(-c2c(-c3ccccc3)c(=O)oc3ccccc23)cc1 | 104% (inactive)
14 | Nc1nc(=S)c2ncn(C3OC(COP(=O)(O)O)C(O)C3O)c2[nH]1 (stereo not given) | 19.9% (inactive)
15 | COc1ccc(/C=N/NC(=O)CCN2c3ccccc3Sc3ccccc32)cc1 | 68.8% (inactive)
16 | c1cnc2[nH]cc(-c3csc(-c4cn(CCCN5CCOCC5)c5ccccc45)n3)c2c1 | 16.7% (inactive)
17 | S=C1CCSC(=S)N1CCCN1C(=S)CCSC1=S | 105% (inactive)
18 | COc1ccc(C(=O)Nc2ncc(Cc3ccc(F)cc3)s2)cc1 | 9.8% (active)
19 | C=C1C(=O)O[C@H]2[C@H]1CC/C(COC(=O)NCc1cc[nH]c1)=C\CC[C@@]1(C)O[C@@H]21 | 83.5% (inactive)
20 | CN(C)CCCC1(c2ccc(F)cc2)OCc2cc(-c3cccc4[nH]ccc34)ccc21 (stereo not given) | 20% (inactive)

Row | SMILES | growth
21 | COC(C(=O)[C@@H](O)[C@@H](C)O)[C@@H]1Cc2cc3cc(O[C@H]4C[C@@H](O[C@H]5C[C@@H](O)[C@H](O)C(C)O5)[C@H](O)C(C)O4)c(C)c(O)c3c(O)c2C(=O)[C@H]1O[C@H]1C[C@@H](O[C@H]2C[C@@H](O[C@H]3C[C@@H](O)[C@H](OC)C(C)O3)[C@@H](O)C(C)O2)[C@H](O)C(C)O1 (stereo not given in full) | 8.2% (active)
22 | CCNc1cc(-c2cccc(OC(F)(F)F)c2)nc2ccc(N3CCCC3)cc12 | 23.6% (inactive)
23 | CCNc1nc(-c2ccc(Cl)c(OC)c2)c(-c2ccnc(NCCCNS(=O)(=O)c3ccc(Cl)cc3)n2)s1 | 70.3% (inactive)
24 | Cc1nc2c(=O)[nH]c(SCC(=O)Nc3cccc(F)c3)nc2[nH]c1=O | 103% (inactive)
25 | Cc1ccc(-c2nc3nc(-c4ccc(F)cc4)nc(N4CCNCC4)c3o2)cc1 | 91.6% (inactive)
26 | O=C(/C=C(/C=C/c1cccc2[nH]ccc12)OB(F)F)/C=C/c1cccc2[nH]ccc12 | -49.5% (active)
27 | Oc1c(Cl)cc(Cl)c2ccc(Cn3cc(-c4cc(C(F)(F)F)cc(C(F)(F)F)c4)nn3)nc12 | 106% (inactive)
28 | CC[C@@H](C(=O)[C@@H](C)[C@@H](O)[C@H](C)[C@@H]1O[C@@H]([C@@H](CC)C(=O)NCCc2ccc(F)cc2)CC[C@@H]1C)C1O[C@]2(C=CC(=O)[C@]3(CC[C@@](C)([C@H]4CC[C@](O)(CC)[C@H](C)O4)O3)O2)[C@H](C)C[C@@H]1C (stereo not given in full) | 18.4% (inactive)
29 | c1cc2[nH]ncc2cc1-c1nc2ccc3[nH]ncc3c2c2c1CCCC2 | 19.4% (inactive)
30 | C#CCOc1cccc(Nc2ncnc3c(NC(=O)C=C)cccc23)c1 | 53.6% (inactive)
31 | N#Cc1cnc(NCCc2ccncc2)nc1-n1cnc2ccccc21 | 75.1% (inactive)
32 | CCOC(=O)c1c(NC(=O)c2ccc(C(C)C)cc2)sc2c(CN(C)C)c(O)ccc12 | 4.37% (active)
33 | COc1ccc(N2CCC(=O)NC2=S)cc1 | 100% (inactive)
34 | Oc1c(Cl)cc(Cl)c2ccc(Cn3cc(-c4cc(F)cc(F)c4)nn3)nc12 | 100% (inactive)
35 | CO/N=C(/C)c1ccc(NC(=O)CSc2nnc(-c3ccncc3)n2-c2ccccc2)cc1 | 33% (inactive)
36 | O=C1c2cccnc2C(=O)c2c1c(C(=O)NCCn1ccnc1)c1ccccn21 | 29.5% (inactive)
37 | O=C1NC(=O)c2c1c1c3ccccc3ccc1c1[nH]c3ccc(Br)cc3c21 | 24.3% (inactive)
38 | Cc1ccc(-c2nc3nc(-c4ccccc4)nc(N4CCNCC4)c3o2)cc1 | -83.2% (active)
39 | CC(C)(C)n1cc(-c2ccnc(NCCNS(=O)(=O)c3cccc(F)c3)c2)c(-c2ccccc2)n1 | 76.8% (inactive)
40 | Cc1c(-n2nnc(-c3nc4ccccc4s3)c2N)c(=O)n(-c2ccccc2)n1C | 103% (inactive)
